High-throughput results (PubChem)
D2 PAM-1 – positive allosteric modulators of human D2 dopamine receptor; HEK293 T-REx D2, calcium flux, EC20 dopamine potentiation; AID 485347; P14416; hit rate 0.34% among 340,000; potentiation, % at 10 µM;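 active = potentiation over 3 SD above the plate norm, cut at about 30% in these data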; also: 0% is about no effect
Target sequence (P14416 whole entry, looked up): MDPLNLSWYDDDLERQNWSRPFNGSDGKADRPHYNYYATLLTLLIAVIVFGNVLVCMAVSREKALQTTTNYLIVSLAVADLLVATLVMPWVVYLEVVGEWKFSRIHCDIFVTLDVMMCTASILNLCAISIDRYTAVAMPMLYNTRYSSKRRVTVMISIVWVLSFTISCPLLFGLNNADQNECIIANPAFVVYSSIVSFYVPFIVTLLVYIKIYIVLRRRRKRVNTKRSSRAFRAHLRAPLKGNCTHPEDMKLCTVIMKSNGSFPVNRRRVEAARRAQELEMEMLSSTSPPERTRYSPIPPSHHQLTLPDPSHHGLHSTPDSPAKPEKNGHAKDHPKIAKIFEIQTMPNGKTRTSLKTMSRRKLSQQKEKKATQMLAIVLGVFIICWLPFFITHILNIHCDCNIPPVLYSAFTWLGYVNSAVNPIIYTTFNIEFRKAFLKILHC
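Primary screen. Calcium kinetics in induced HEK293 T-REx D2 cells: compound pre-addition 180 s, EC20 dopamine, 180 s more.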
D2 antag – antagonists of human D2 dopamine receptor; P14416; HEK293 TREx D2 cells, calcium flux, dopamine EC80; hit rate 2% among 340,000; inhibition, % at 10 µM; in the data active = inhibition above about 30%; inactive = below that, where a call was filed; also: 0% is about no effect
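Tetracycline-induced HEK293 TREx cells expressing D2 receptor forced-coupled to calcium signalling, loaded with no-wash calcium dye. Compounds added and calcium flux read 180 s, then dopamine added at EC80 and read a further 180 s.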
D2 PAM-2 – potentiates the human D2 dopamine receptor allosterically; P14416; DiscoveRx D2 beta-arrestin cells, luminescence, 90 min; 100% = 57 uM dopamine signal; potentiation, % (test concentration not listed); hit rate 0.23% among 360,000; AID 624464; in the data active = potentiation above about 50%
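PathHunter D2 cells, attached overnight at 37 deg C, received compound in DMSO plus dopamine at EC20 (50 nM final) for 90 min at 37 deg C. Beta-arrestin recruitment was read as luminescence after 1 h with detection reagent at ambient temperature.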
D2 ag-1 – agonists of human D2 dopamine receptor (beta-arrestin) | P14416 | DiscoveRx PathHunter D2 beta-arrestin, luminescence, 90 min; 100% = 57 uM dopamine signal | hit rate 0.084% among 360,000 | activation, % (test concentration not listed); in the data active = activation above about 40%
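Agonist mode: compounds alone added to overnight-plated D2 PathHunter cells for 90 min at 37 C, with 57 uM final dopamine (EC100) defining full response. Beta-arrestin recruitment detected by chemiluminescent reagent, read after 1 h at ambient temperature.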
D2 ag-2 – activates the human D2 dopamine receptor; P14416; HEK293 T-REx D2 cells, calcium flux agonist mode; activation, % at 2 µM; hit rate 0.53% among 340,000; AID 485358;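 active = activation over 3 SD above normal in the single-dose calcium agonist read, cut at about 30% in these data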; also: 0% is about no effect
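Tetracycline-induced HEK293 T-REx cells with force-coupled D2 receptor, plated overnight at 30 C, loaded with no-wash calcium dye. After a 10 s baseline, compound was pin-added and calcium flux read kinetically for 180 s; calcium rises flagged agonists.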
* hit, by the source's call; ? = inconclusive; nt = not tested or not shown. Sampled rows, rich in hits. Any-hit rate of the full collection: about 2.4%.

SMILES	D2 PAM-1	D2 antag	D2 PAM-2	D2 ag-1	D2 ag-2
COc1ccc(Nc2oc(-c3cccs3)nc2C#N)cc1	11	-8	62*	8	0
CCN(CC)S(=O)(=O)c1cccc(-c2nnc(SCC(=O)c3cc(C)n(C4CC4)c3C)o2)c1	3	-5	11	0	1
CS(=O)(=O)N1N=C(c2cccs2)CC1c1ccccc1 (centres undefined)	0	32*	-10	-3	0
CCN1CCN(c2cc(C)c3cc(NC(=O)/C=C/c4ccc(OCCC(C)C)cc4)ccc3n2)CC1	8	nt	nt	nt	1
COc1ccccc1NC(=O)c1ccc2c(c1)nnn2C	3	71*	-2	-6	0
Cc1nnc(SC(C)C(=O)Nc2ccc3ccccc3c2)[nH]c1=O (centres undefined)	nt	-8	2	0	-3
Cc1cc(/C(N)=N/OC(=O)c2cccc(Cl)c2)no1	-1	50*	13	5	0
O=C(N1CCCCC1)N1CCN(S(=O)(=O)c2ccccc2)CC1	70*	8	-13	1	1
COc1cc(C2c3c(oc4ccccc4c3=O)C(=O)N2c2nncs2)cc(OC)c1OC (centres undefined)	0	nt	nt	nt	0
Cc1cc(C)c(NC(=O)COC(=O)c2cccc3c2C(=O)c2ccccc2C3=O)c(C)c1	8	19	55*	12	1
COc1ccc(Nc2cc3n(c(=O)n2)CCc2cc(OC)c(OC)cc2-3)cc1	6	-8	-4	1	0
Cc1ccc(CN2CCN(CCC(C)C)C(CCO)C2)s1 (centres undefined)	-25	57*	-18	-3	0
CSC1=NSC2=NC(=O)/C(=C/c3coc4ccc(O)cc4c3=O)C(=N)N12	1	-5	28	7	48*
NC(=O)c1cc[n+](Cc2ccc([N+](=O)[O-])cc2)cc1	11	39*	0	1	2
CN1CCN(CCC(=O)N/N=C/c2ccccc2F)CC1	-8	2	0	-1	0
Cc1ccc(N2CCn3c2nc2c3c(=O)n(Cc3cccc(Cl)c3)c(=O)n2C)cc1C	-2	nt	nt	nt	2
O=C1CSc2ccc(S(=O)(=O)NCc3ccc(Cl)cc3)cc2N1	0	36*	0	8	0
Cc1cccc(-n2c(=O)c3c(c4cc(C)ccc4n3C)n(CC(=O)NCCC3=CCCCC3)c2=O)c1	7	nt	nt	nt	0
CCCNC(=O)CSc1nc2ccc(OCC)cc2s1	13	35*	-1	-3	1
Cn1c(CN2CCCCC2)nc2cc(NS(=O)(=O)c3ccc(F)cc3)ccc21	-19	74*	-3	-6	0
CC(=O)Nc1ccc(S(=O)(=O)N2CCCN(S(=O)(=O)c3ccc(NC(C)=O)cc3)CC2)cc1	5	3	7	0	0
CCOC(=O)CSc1nc2c(sc(=S)n2-c2ccc(OCC)cc2)c(=O)[nH]1	-2	18	6	7	-1
COC(=O)c1ccsc1NC(=O)CS(=O)(=O)c1ccccc1	-12	31*	-12	-1	0
CCOCCCNC(=O)Cc1ccc(F)cc1	-8	2	nt	nt	1
CC(NC(=O)COC(=O)CCc1ccccc1)c1ccccc1 (centres undefined)	-25	35*	-9	-2	-1
SMILES	D2 PAM-1	D2 antag	D2 PAM-2	D2 ag-1	D2 ag-2
CN1C(=O)/C(=C/c2ccccc2OCc2ccccc2)NC1=S	-2	24	-19	-4	0
O=c1cc(CN2CCN(c3ccccc3)CC2)nc2scc(-c3ccccc3)n12	11	-6	-6	?	2
COc1ccc(-c2nc3sc(CCNC(=O)C(=O)Nc4ccc(C)c(C)c4)c(C)n3n2)cc1	2	nt	nt	nt	0
CCOc1ccc(CCNC(=O)Cn2c(-c3cccs3)cc3ccccc32)cc1	4	nt	nt	nt	0
COc1cc(S(=O)(=O)N2CCC(c3nc4ccccc4s3)CC2)ccc1S(=O)(=O)N1CC(C)CC(C)C1 (centres undefined)	34*	18	-7	0	0
COc1cccc(/C=N/NC(=O)CN2CC(c3ccccc3)CC2=O)c1OC (centres undefined)	-28	38*	-15	-6	-1
COc1ccc(-c2nc(CN3CCN(c4ccccc4OC)CC3)c(C)o2)cc1	-28	99*	-8	-8	0
CN(C)CCCOc1cccc(Cl)c1	-17	-13	-13	-1	-1
Cc1ccccc1-c1noc(N)c1C#N	-8	13	76*	13	0
O=c1nc(/C=C/c2ccccc2C(F)(F)F)cc(C(F)(F)F)[nH]1	9	32*	-10	-3	-2
CC(NC(=O)c1cc(S(=O)(=O)N(C)C)ccc1Cl)C1CC2CCC1C2 (centres undefined)	-5	35*	-1	0	0
CCN(CC)c1ccc(/C=C(\C#N)c2nc(-c3cccs3)c(NC(C)=O)s2)cc1	-3	6	nt	nt	33*
COc1ccc(NC(=O)N2CCCCC2c2cccnc2)cc1 (centres undefined)	14	23	1	-1	-1
Cc1csc2c(NC3CCN(Cc4ccccc4)CC3)ncnc12	-24	89*	-4	-1	-1
Cc1ccc2c(=O)cc(C(=O)Nc3ccc(S(=O)(=O)N(C)Cc4ccccc4)cc3)oc2c1C	13	nt	nt	nt	-1
Cc1cc2c(N=O)c(NO)ccc2[nH]1	nt	nt	63*	15	nt
CCCOc1cc(C)c(Cl)cc1S(=O)(=O)N(CC)CC	3	7	-22	-5	-1
CNCCCN1c2ccccc2CCc2ccccc21	-23	39*	-28	-1	2
O=C(CSc1nc2ccccc2n1Cc1c(F)cccc1Cl)N1CCN(c2ccc(F)cc2)CC1	0	nt	nt	nt	0
COc1ccc(CCNC(=O)c2ccc3c(c2)N(Cc2ccccc2Cl)C(=O)c2ccccc2S3)cc1OC	-5	nt	nt	nt	0
Fc1ccc(N2CCN(C3=Nc4cccc5cccc3c45)CC2)cc1	-1	8	-18	-3	-3
COCCCNCCCOc1ccc(Cl)cc1Br	-20	-39	-46	-1	-1
O=C(CCN1C(=O)C2C3C=CC(C3)C2C1=O)N1CC(=O)N(CCc2ccccc2)C(=O)C1 (centres undefined)	21	31*	-20	-4	1
CCc1ccccc1NC(=O)Nc1ccc2c(c1)N(CC)C(=O)c1ccccc1S2	1	nt	nt	nt	-1
CCc1nnc(SCc2cccc(Cl)c2)c2cc3sccc3n12	13	nt	nt	nt	nt
Fc1ccc(CN2CCCCCC2)c(F)c1	-3	7	-22	-1	0
Nc1nc(NCCO)nc(N2CCCCCC2)c1[N+](=O)[O-]	3	-6	4	1	1
